The nature of assay [1]: BmaI1 acyl-homoserine lactone synthase inhibition – biochemical, fluorescence intensity, with counterscreen (AID 720554). Conditions: BmaI1 enzyme assay, measured here: counterscreen fluorescence % control, concentration not given here. On the technique in general: Counterscreens check selectivity or assay interference.
Assay [2] has as its system acyl-homoserine lactone synthase BmaI1 (Burkholderia mallei ATCC 23344). Described as above. Conditions: BmaI1 enzyme assay, stronger effect = higher value, concentration not given here.

Among all 12,000 compounds or so, about 45 (0.4%) were called active. Rule as the data show it: active = inhibition mostly above about 83% (no sharp cut-off); inactive = mostly below about 52%. This excerpt belongs to a sample that is enriched for actives.

Usually inhibition stands for the change of the read-out against control, counted positive when it falls.

For `COc1ccc(OCC(=O)N2CC(C)CC(C)C2)cc1` (stereo not given), the figures for the inhibition in assay [1] and in assay [2] were -8% and 7% (inactive), respectively.

Turning to `N#Cc1ccc(CSc2nncn2-c2ccccc2)cc1`, the inhibition was -2% in assay [1] and -5.5% (inactive) in assay [2].

Take `Cc1csc(=O)n1CN1CCN(C(=O)C2COc3ccccc3O2)CC1` (stereo not given): the figures for the inhibition in assay [1] and in assay [2] were 7.5% and 17.5% (inactive), respectively.

Regarding `Nn1c(NNC(=O)c2ccccc2)nnc(-c2cccs2)c1=O`, the inhibition in assay [1] is 11.5%; in assay [2] it was 92% (active).

As to `O=C(CCc1nc2ccccc2c(=O)[nH]1)Nc1ccccc1C(=O)NC1CC1`, the values for the inhibition in assay [1] and in assay [2] were 5.5% and 13.5% (inactive), respectively.

As for `O=C(CN1CCN(S(=O)(=O)Cc2ccccc2)CC1)Nc1ccc2[nH]c(=O)[nH]c2c1`, the inhibition in assay [1] is 15.5%; in assay [2] it was 35.5% (inactive).

On to `COc1cccc(Nc2nnc(SCC(=O)c3cc(C)n(C)c3C)s2)c1`, for which the inhibition in assay [1] is 9%; in assay [2], 20% (inactive).

Regarding `CC(OC(=O)c1ccc(NS(=O)(=O)c2cccs2)cc1)c1nc2scc(-c3cccs3)c2c(=O)[nH]1` (stereo not given), the inhibition in assay [1] was 8.5%; in assay [2], 15.5% (inactive).

Turning to `Cc1cc(C)nc(SC2=C(Nc3ccc(O)cc3)C(=O)N(Cc3ccccc3)C2=O)n1`, the inhibition in assay [1] was 26.5%; in assay [2], 86.5% (active).

Take `Cc1cc(C(=O)CSc2ccccn2)c(C)n1Cc1cccs1`: the inhibition in assay [1] is 12%; in assay [2] it was 16% (inactive).

With `FC(F)n1c(=S)[nH]c2ccccc21`, the values for the inhibition in assay [1] and in assay [2] were 0.5% and 13.5% (inactive), respectively.

As for `O=c1[nH]nc(-c2ccco2)o1`, the inhibition in assay [1] is -7%; in assay [2], 96% (active).

In the case of `CCN(C(=O)Cn1ncc(Cl)c(Cl)c1=O)C1CCS(=O)(=O)C1` (stereo not given), the inhibition was 6% in assay [1] and 12% (inactive) in assay [2].

`Cn1c(CC(N)=S)nc2ccccc21`: the inhibition in assay [1] is 17%; in assay [2] it was 92.5% (active).

Regarding `Oc1ccc(/C=N/n2c(-c3ccco3)csc2=Nc2ccc(F)cc2F)c(O)c1`, the inhibition in assay [1] is 19%; in assay [2], 34% (inactive).

Regarding `O=C(NCc1ccccc1)c1cccc(OCC(=O)N2CCOCC2)c1`, the figures for the inhibition in assay [1] and in assay [2] were -11% and -13.5% (inactive), respectively.

On to `N[C@@H](C(=O)N[C@@H]1C(=O)N2C(C(=O)O)=C(Cl)CS[C@H]12)c1ccccc1`, for which the inhibition was 4.5% in assay [1] and 5% (inactive) in assay [2].

Regarding `COc1ccccc1/C=N/OCC(=O)NCc1ccc2c(c1)OCO2`, the inhibition was 3.5% in assay [1] and 16.5% (inactive) in assay [2].

In the case of `Cc1csc(Cc2nc3ccccc3n2C)n1`, the inhibition in assay [1] was 8%; in assay [2], 16% (inactive).

On to `Cc1ccc(C(=O)NCCN2C(=O)S/C(=C\c3ccc(F)cc3)C2=O)cc1NC(=O)c1ccco1`, for which the inhibition in assay [1] was -9.5%; in assay [2], 6.5% (inactive).

Turning to `CCn1c(-c2ccccc2)c(C(=O)CN2CCN(C)CC2)c2ccccc21`, the inhibition in assay [1] was 2.5%; in assay [2] it was 38% (inactive).

Turning to `O=C(N/N=C/c1sc(N2CCCCC2)nc1-c1cccs1)c1ccccc1`, the inhibition was -8.5% in assay [1] and 17% (inactive) in assay [2].

On to `FC(F)Oc1ccc(NC(=S)NC2CCCC2)cc1`, for which the values for the inhibition in assay [1] and in assay [2] were -10.5% and -12.5% (inactive), respectively.

`COC(=O)C1=NC=CN2CCS(=O)(=O)N=C12`: the figures for the inhibition in assay [1] and in assay [2] were 9.5% and 7% (inactive), respectively.

Take `CCn1c(CCC(=O)N2CCN(c3ccccn3)CC2)nc2cc(S(N)(=O)=O)ccc21`: the inhibition in assay [1] was -0.5%; in assay [2] it was 98% (active).

Turning to `O=C1c2ccccc2C(=O)N1/N=C/c1ccc(-c2ccccc2Br)o1`, the values for the inhibition in assay [1] and in assay [2] were 2.5% and 4.5% (inactive), respectively.

On to `COc1cccc(CC(=O)Nc2cccc(OC)c2)c1`, for which the inhibition in assay [1] is 2%; in assay [2], 8.5% (inactive).

Regarding `Cc1nc(N2CCCCC2)sc1C1Sc2ccccc2NC1=O` (stereo not given), the inhibition in assay [1] is -5%; in assay [2] it was -2.5% (inactive).

On to `Cc1cc(O)c(CN2CC=C(c3ccccc3)CC2)cc1C(C)C`, for which the inhibition in assay [1] was -16%; in assay [2], -85.5% (active).

`COc1ccc2nc(NC(=O)c3ccco3)sc2c1`: the inhibition in assay [1] was 14.5%; in assay [2], 19% (inactive).

With `Cc1cc(SCC(=O)O)n2c(nc3ccccc32)c1C#N`, the inhibition was 1% in assay [1] and 20% (inactive) in assay [2].

Turning to `Cn1c(N)c(C(=O)CSc2nc3sc4c(c3c(=O)n2Cc2ccco2)CCCC4)c(=O)[nH]c1=O`, the inhibition in assay [1] is 5%; in assay [2], 12.5% (inactive).

For the compound `Cc1ccccc1CSCc1nc(N)nc(Nc2ccccc2C)n1`, the inhibition was 4% in assay [1] and 7% (inactive) in assay [2].

Turning to `Cc1csc(=Nc2ccccc2F)n1/N=C/c1ccncc1`, the values for the inhibition in assay [1] and in assay [2] were -3% and 89% (active), respectively.

`COc1ccc(Br)cc1CN(C)CN1C(=O)C2CC=CCC2C1=O` (stereo not given): the inhibition in assay [1] is 10.5%; in assay [2] it was 3.5% (inactive).

As to `Nc1nc2cc(S(=O)(=O)N3CCOCC3)ccc2o1`, the inhibition in assay [1] was -5.5%; in assay [2], 2.5% (inactive).

Regarding `O=C(CN1C(=O)c2ccccc2S1(=O)=O)N1N=C(c2ccc(Cl)cc2)CC1c1ccco1` (stereo not given), the results for the inhibition in assay [1] and in assay [2] were 10.5% and 15% (inactive), respectively.

As for `CCCn1c(SCCCC(=O)c2cccs2)n[nH]c1=O`, the values for the inhibition in assay [1] and in assay [2] were -0.5% and 5.5% (inactive), respectively.

As to `CC1CC(C)CN(C(=O)c2cc3ccccc3oc2=O)C1` (stereo not given), the figures for the inhibition in assay [1] and in assay [2] were 9% and 8.5% (inactive), respectively.

As for `O=Nc1c(O)[nH]c2c(C(F)(F)F)cccc12`, the inhibition in assay [1] is 11%; in assay [2], 13% (inactive).

For `O=CN1CCN(C(=S)Nc2ccc(Cl)cc2Cl)CC1`, the figures for the inhibition in assay [1] and in assay [2] were 9% and -3% (inactive), respectively.

On to `CC1Cc2ccccc2N1CC(=O)NCc1ccc2c(c1)OCO2` (stereo not given), for which the inhibition in assay [1] is -28%; in assay [2] it was 48% (inactive).

Regarding `COc1ccc(COc2ncnc3ccccc23)cc1F`, the inhibition in assay [1] was 1%; in assay [2], 19.5% (inactive).

Regarding `COc1cc(C(=O)CSc2cccc[n+]2[O-])cc(OC)c1OC`, the inhibition in assay [1] was 6.5%; in assay [2], 87% (active).

On to `Cc1cccc(OCc2nnc3n2-c2ccccc2SC3)c1`, for which the inhibition in assay [1] was -6.5%; in assay [2] it was -1.5% (inactive).

These data come from PubChem BioAssay AID720554 (ICCB-Longwood Screening Facility, Harvard Medical School, 2013).
